According to PubChem BioAssay AID463190 (Sanford-Burnham Center for Chemical Genomics, 2010):
Out of some 330,000 compounds screened, about 7,300 (2.2%) were called active.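 The calls were made as follows: active = inhibition of at least 40%; inactive = the rest.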 Only a selection was taken, and actives are over-represented in it overall.

assay: growth inhibition of tim10-1 ts yeast – luminescence, uHTS, primary screen (AID 463190);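 also: mutant grown at 25 °C; 0% = DMSO wells with yeast and 100% = wells holding no yeast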; conditions: S. cerevisiae tim10-1 ts strain growth, BacTiter-Glo, 24 h; at 20 µM; hits give high values

inhibition, inactive:
Cc1nn(C(=O)c2ccoc2C)c(N)c1-c1ccccc1 2.61%
Cc1cccc(C(=O)N2CCC(c3nc4ccccc4s3)CC2)c1 20.6%
CCOC(=O)c1c(CN(C)C)n(-c2ccccc2)c2cc(Br)c(O)cc12 10.1%
CC(=O)Nc1ccc(Sc2ccccc2C(=O)N2CCCC2)cn1 7.35%
COc1cc(C(=O)NCC(=O)NCCSc2ccc(Br)cc2)cc(OC)c1OC 9.46%
COc1ccc(N2CCN(C(CNS(=O)(=O)c3ccc(C)cc3)c3ccccc3)CC2)cc1 (stereo not drawn) 4.98%
CN1C(=O)C2(OCCCO2)c2cc(Cl)ccc21 -14.9%
O=C(O)c1cccc(S(=O)(=O)N2CC=C(c3ccccc3)CC2)c1 13.4%
Cc1onc(-c2ccccc2Cl)c1C(=O)N(Cc1ccc(N(C)C)cc1)C(C)C 23.4%
Cc1onc(C(=O)NCc2ccc(F)cc2)c1[N+](=O)[O-] 5.1%
O=C(c1ccccn1)c1ncc(C(F)(F)F)cc1Cl 7.58%
Cc1ccc2nc(NCCCNC(=O)c3cnccn3)c(C#N)cc2c1 8.4%
Cc1ccc(OC(=O)CCC(=O)Nc2ccc(Br)cc2)cc1 0.584%
COc1ccc(/C=C2\SC(=O)N(CCC(=O)NCCCn3ccnc3)C2=O)cc1 8.52%
Cc1c(C(=O)Nc2cccc(Cl)c2)cn2c(nc3ccccc32)c1C#N 10.2%
COc1ccc(-n2cnc3cc(NCc4ccco4)ccc32)cc1 22%
N#CCc1ccc(OC(=O)c2cccnc2)cc1 19.6%
CCOC(=O)c1[nH]c2c(c1-c1ccccc1)C(=O)CC(c1ccc(Cl)cc1)C2 (stereo not drawn) 11.7%
O=C(Nc1ccc(F)cc1)C1CCN(C(=O)c2ccc([N+](=O)[O-])cc2)CC1 2.2%
COC(=O)CSc1nnc(NC(=O)CCc2ccccc2)s1 17.2%
CC1(C)CC(=O)C=C(c2ccc(Cl)c(C(F)(F)F)c2)C1 0.973%
Cc1cc(C)cc(OCC(=O)O/N=C(\N)Cc2ccc([N+](=O)[O-])cc2)c1 19.4%
COc1cccc(CNc2nc3nc4c(c(=O)n3[nH]2)CCC4)c1 -3.51%
S=C(NCC1COc2ccccc2O1)Nc1ccc(Br)cc1 (stereo not drawn) 7.9%
COc1ccc(CNC(=O)[C@@H]2CC=C[C@@H]3CCN(C4CC4)C(=O)[C@@H]32)cc1 6.25%
Cn1c(=O)n(Cc2ccco2)c(=N)c2c3c(sc21)CCCC3 12.5%
O=C1c2ccccc2C(=O)c2c1cccc2N1CCN(CCO)CC1 15.9%
CC/C(=N\O)C(C)(C)/[N+]([O-])=C/c1ccc(Br)cc1 5.1%
COc1ccc(C)cc1Nc1n[n+](-c2ccccc2)c(-c2cccc(Cl)c2Cl)s1 22.9%
COC(=O)NC1(C(F)(F)F)NC(=O)N(C2CCCCC2)C1=O (stereo not drawn) -0.477%
COc1ccc(CCNC(=O)C(=O)Nc2ccc3nc4n(c(=O)c3c2)CCCCC4)cc1OC 9.06%
Cc1ccc(C)c(CN2CCC(CNC(=O)Nc3ccc(C)c(F)c3)CC2)c1 30.5%
Cc1cccnc1NC(=O)c1cccc(S(=O)(=O)N2CCN(c3ccc(F)cc3)CC2)c1 23.8%
COc1ccc(CN(C)C(C)C(=O)NC2CCCc3ccccc32)cc1 (stereo not drawn) 23.2%
COc1cc(C(=O)OCc2cc(=O)n3ccsc3n2)ccc1OC(C)C -4.26%
CC1=C(C(N)=O)C(c2ccc3c(c2)OCO3)n2nc(-c3cccc(C)c3)nc2N1 (stereo not drawn) 0.453%
CCN1CCN(c2nc(Nc3cccc(F)c3)nc(N)c2[N+](=O)[O-])CC1 9.58%
C[C@@H](NC(=O)[C@@H]1Cc2ccccc2CN1)C(=O)NC1CCCC1 5.23%
Cc1ccc(NC(=S)N/N=C2/CCCc3c(C)cc(C)cc32)cc1 9.99%
O=S(=O)(c1ccc(Cl)cc1)c1nc(-c2ccco2)oc1N1CCCCC1 26.4%
COc1ccccc1/C=C/C1=NC(=C\N(C)C)/C(=O)O1 21%
Cc1ccc(C(=O)CSc2ccccc2C(=O)O)cc1 -0.398%
Cc1ccccc1CN1CCC(C(=O)Nc2ccc(Oc3cccnc3)cc2)CC1 8.05%
C=CCn1c(SCC(=O)NC)nnc1C12CC3CC(CC(C3)C1)C2 11.2%
O=C(O)CC12CC3CC(C1)CC(n1ncc(NCc4ccc(F)cc4)c(Cl)c1=O)(C3)C2 0.72%
Cc1ccc(NS(=O)(=O)c2ccc(-c3ccc(=O)[nH]n3)o2)c(C)c1 1.41%
CCc1ccc(C2C(C#N)=C(N)N(N(C)C)C3=C2C(=O)CCC3)s1 (stereo not drawn) 16.4%
COc1ccc(-c2cc3ncccc3cn2)cc1 8.87%
Nc1c(N(CCO)C(=O)C2CCCCC2)c(=O)[nH]c(=O)n1Cc1ccccc1 15.1%
Cc1ccccc1OCC(=O)NCC(=O)OCC(=O)c1ccc2ccccc2c1 18.3%
COCCn1cnc2c1c(=O)n(CC(=O)NN)c(=O)n2Cc1ccccc1 10.9%

inhibition, active:
S=C(NCc1ccc(Cl)cc1)NC12CC3CC(CC(C3)C1)C2 51.4%
CCSC1=C(C#N)C(=O)n2c1cc1c2CCCC1 58.8%
O=C1[C@@H](c2ccccc2)[C@@H](c2ccccc2)N1c1cccnc1 66.6%
O=C1NC(Nc2nc3ccccc3s2)(C(F)(F)F)C(=O)N1C1CCCCC1 (stereo not drawn) 55.7%
O=C(COC(=O)CCOc1ccccc1)Nc1cc(S(=O)(=O)N2CCCCC2)ccc1Cl 46.3%
Oc1c(CN2CCN(c3ccc(F)cc3)CC2)cc(Cl)c2cccnc12 45.3%
CC(Nc1nc(C(F)(F)F)nc2ccccc12)c1cccs1 (stereo not drawn) 42.6%
COc1ccc(N2CCN(C(=O)CCSCc3ccccc3F)CC2)cc1 40.2%
CCn1c(COc2c(C)cccc2C)nnc1SCc1nc2ccccc2c(=O)[nH]1 40.2%
Oc1c(Cl)cc(Cl)c(Cl)c1Cc1c(O)c(Cl)cc(Cl)c1Cl 91%
CN(C)N1C(N)=C(C#N)C(c2ccc(Br)cc2)C2=C1CCCC2=O (stereo not drawn) 43.6%
N#C/C(=C\c1cccnc1)C(=O)Nc1ccc(SC(F)F)cc1 52.5%
